Assay outcomes as filed in PubChem BioAssay.
TTR transcr act = activators of transthyretin transcription; 92,000 compounds, 1.3% hits; AID 1117267; activation, % at 16.7 µM; SH-SY5Y TTR promoter Gaussia luciferase, luminescence; 100% = recombinant luciferase protein wells;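 active = activation above the mean of all tested compounds plus 3 SD, cut at about 9.5% in these data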;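 note: cells exposed to compounds for one day before reading; 0% = median of all test compound wells on the plate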
TTR inh HuH7 = decreases TTR transcription in HuH7 cells in activator counter-screen; inhibition, % at 16.7 µM; HuH7 TTR promoter-Gaussia luciferase reporter, luminescence; 1,100 compounds, 4% hits; shares compounds with TTR transcr act;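 active = average inhibition above the solvent-only control wells' mean plus 3 SD, cut at about 15% in these data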;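 note: 0% = cells with DMSO only and 100% = cells with inhibitor control FD; inhibitors lower well luminescence so higher value means more inhibition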
TTR act confirm = confirmation of human transthyretin transcription activators | shares compounds with TTR transcr act | 1,100 tested, under 10 active | activation, % at 16.7 µM | SHSY5Y TTR promoter Gaussia luciferase, luminescence; 100% = purified Lucia enzyme wells, no cells;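 active = mean activation above a set limit taken from the earlier primary screen, cut at about 11% in these data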;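 note: 0% = DMSO-treated cells and 100% = recombinant Lucia luciferase without cells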
* = called active by the depositor. Shown is part of a subset that was picked to be rich in hits.

SMILES	TTR transcr act	others
CN(C)c1ccc(C(=O)OCC(=O)N2CCCCCC2)cc1	-2.2
Cc1cc(O)ccc1NC(=O)Cc1cccc2ccccc12	2.2
Cn1c(=O)c2c(nc(CN3CCc4ccccc4C3)n2CCCO)n(C)c1=O	15.5*	TTR inh HuH7=-8.4;TTR act confirm=0.1
Cc1ccc(CN2CCCCC(NC(=O)c3ccc(COc4ccccc4)cc3)C2=O)cc1 (stereo not given)	-2.9
Cc1cccc(CN[C@@H]2CC[C@@]34CCCN3C(=O)CCC[C@H]4C2)c1	-1.4
CCOC(=O)c1cccc(-c2cc(C(=O)OC)c3n(c2=O)CCC3)c1	-0.9
CCCC1CCC2(CC1)CCC2OC(=O)Nc1ccccc1C (stereo not given)	7.3
COc1ccc(C2C(C(=O)O)c3ccccc3C(=O)N2C)cc1Br (stereo not given)	11.3*	TTR inh HuH7=-5.4;TTR act confirm=0.4
CCCCNS(=O)(=O)/C=C/c1cc2c(cc1CNC(=O)OC(C)(C)C)OCO2	-0.8
C#CCNC(=O)C[C@@H]1C(=O)N2CCCC3=C2[C@@]1(C(=O)OCC)CCC3	3.7
O=C(OCCNC(=O)c1cc2ccccc2oc1=O)c1cccnc1	12*
c1ccc2cc3[nH]c(CNc4nc(N5CCOCC5)nc5c4ncn5-c4ccsc4)nc3cc2c1	7.7
COC(=O)[C@]12C[C@H](CC(=O)NCCCCc3ccccc3)C(=O)N(Cc3ccccc3)C1=C[C@H](COCc1ccccc1)O[C@@H]2C	-0.9
CCN(CC)CCCNC(=S)N(Cc1ccco1)Cc1cc2cc3c(cc2[nH]c1=O)OCCO3	1.2
C/C(=N\NC(=O)Cc1cccn1C)c1ccc2ccccc2c1	11.0*	TTR inh HuH7=-19.7;TTR act confirm=-0.5
COC(=O)[C@]12C[C@H](CC(=O)NCC34CC5CC(CC(C5)C3)C4)C(=O)N(Cc3ccc(Cl)cc3Cl)C1=C[C@H](C(C)C)O[C@@H]2C1CC1	3.2
COC(=O)C[C@@H]1CC[C@H]2[C@@H](COc3ccc(NC(=O)Nc4cccc(F)c4)cc3C(=O)N2C)O1	-1.5
O=C(C1CC1)N1CCN=C1SCc1cccc(F)c1	0.1
O=C(NC1CCCCN(Cc2ccc(Cl)cc2)C1=O)C(c1ccccc1)c1ccccc1 (stereo not given)	0.1
Cn1c(=O)cc(OCCCC(=O)Nc2cc(C(F)(F)F)ccn2)c2ccccc21	1.9
O=C(NCc1ccccc1)c1ccc(C(=O)NCc2ccccc2)cc1	-1.6
CCC(=O)Nc1ccc(NC(=O)CSc2nnc(-c3ccco3)n2C)cc1	2.2
Cc1cccc(C)c1OCC(=O)Nc1ccc(S(=O)(=O)Nc2ccccn2)cc1	17.4*	TTR inh HuH7=-4.3;TTR act confirm=0.2
COP(=O)(OC)C(NC(=O)OCc1ccccc1)C(C)C (stereo not given)	0.0
CCOc1ccc(Oc2nc(NCC(C)C)nc(N(C)C)n2)nn1	-0.6
SMILES	TTR transcr act	others
CC(C)Oc1ccc(Oc2ccc(C#C[C@H](C)N3C(=O)c4ccccc4C3=O)cc2)cn1	2.5
Cc1ccccc1C(=O)NC1CCCCN(Cc2cccc(Cl)c2)C1=O (stereo not given)	-1.1
COc1ccc(/C(O)=C2/C(=O)C(=O)N(CCCN3CCOCC3)C2c2ccc(N(C)C)cc2)cc1 (stereo not given)	0.7
Oc1ccccc1N1CCN(c2nnnn2-c2ccccc2)CC1	0.1
COc1cc2c(=O)n(CC3CCCO3)c(=O)n(CC(=O)Nc3cccc(Cl)c3)c2cc1OC (stereo not given)	10.4*	TTR inh HuH7=-27.5;TTR act confirm=-0.4
Cc1ccc(CN2CCCCC(NC(=O)c3ccc(N(C)C)cc3)C2=O)cc1 (stereo not given)	-1.4
CCOC(=O)[C@]12CCCC3=C1N(CCC3)C(=O)[C@@H](CC(=O)N1CCN(C(=O)c3ccco3)CC1)C2	1.6
CC(COc1ccc(C#N)cc1)CN1CCC(C(O)(c2ccccc2)c2ccccc2)CC1 (stereo not given)	-0.8
COC(=O)Cn1c2ccccc2c(=O)n1C(C)C	0.5
CCN(Cc1cccs1)c1ncnc2ccc(-c3ccc4c(c3)OCO4)cc12	-0.7
C#CCN1CC(N(C)CCOC(=O)c2ccc(C(C)(C)C)cc2)CS1(=O)=O (stereo not given)	0.9
N/C(=N\OC(=O)c1ccc2c(c1)OCO2)c1cccnc1	0.8
CC(C)C[C@H](NC1(C(=O)NCCc2c[nH]c3ccccc23)CCN(C)CC1)C(=O)NCCCc1ccccc1	-1.4
O=C(OCC#CCSc1nnc(-c2cccc3ccccc23)o1)c1ccc(F)c(F)c1	-0.1
CCOC(=O)CSc1nc(-c2ccncc2)ccc1C#N	24.1*	TTR inh HuH7=-1.0;TTR act confirm=-0.9
CCOC(=O)[C@H]1[C@H]2COc3ccccc3[C@@H]2N2C(=O)c3ccc(Cl)cc3NC(=O)[C@@]12C	-0.5
Cc1ccc(S(=O)(=O)N2c3ccc(F)cc3C[C@H]2CSc2ccccc2)cc1	-0.1
N#Cc1cccc(NC(=O)OC2CC3CC2[C@H]2CCCCN2[C@H]3Cc2ccccc2)c1 (stereo not given in full)	-0.4
